From the supplement of paper PMC9135407
“And” between values parts separate entries of the source, which are not always exact repeats. Equal values may be shown once. Where a name gives a salt, the structure may show the parent alone. Among all 5,800 compounds or so, about 620 (11%) showed activity. The entries come from a sample that favours actives as a whole. Values without a mark were called inactive.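 The calls were made as follows: active = score above a cut-off or among the top three wells of a plate; in these data no inactive exceeds 0.85.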

Tested on: primary human hepatic stellate cells (donor 1)
Assay: scaled lipid accumulation score (0 = DMSO-like, 1 = nortriptyline-like); higher = stronger HSC inactivation (lipid re-accumulation), active = hit call of the paper
Conditions: 48 h
[1] = library stock concentration: 10 mM
[2] = library stock concentration: 1 mM
[3] = library stock concentration: 6.9 mM
[4] = library stock concentration: 3.33 mM

CC(C)(C)OC(=O)NC1[C@H]2CNC[C@@H]12 (stereo not given in full)
scaled lipid accumulation score [1]: ≤ -0.033

CCCCCCCCCCCCCCCCSP(=O)([O-])OCC[N+](C)(C)C [thio-Miltefosine]
scaled lipid accumulation score [2]: ≤ 0

CCCCC/C=C\C/C=C\C/C=C\C/C=C\CCCC(=O)NCc1ccoc1
scaled lipid accumulation score [2]: ≤ 0

CCCCC(C#N)(Cn1cncn1)c1ccc(Cl)cc1 (stereo not given) [Myclobutanil]
scaled lipid accumulation score [3]: ≤ 0

[O-][n+]1ccccc1[S-].[O-][n+]1ccccc1[S-].[Zn+2] [Pyrithione zinc]
scaled lipid accumulation score (library stock concentration: 6.3 mM): 0.435
scaled lipid accumulation score [1]: 0.127

c1cncc([C@@H]2CCCN2)c1 [Nornicotine]
scaled lipid accumulation score [1]: ≤ 0

c1cncc([C@@H]2CCCCN2)c1 [Anabasine]
scaled lipid accumulation score: ≤ 0

Fc1cc(F)c2c(c1)[C@H]1C=CC[C@@H]1C(c1cccnc1)N2 (stereo not given in full) [Golgicide A]
scaled lipid accumulation score [4]: 0.872 (active)
scaled lipid accumulation score [1]: 1.03 (active)

C[C@H](CCC(=O)O)C[C@H](C)C[C@H](C)C(=O)/C=C(\O)[C@H](C)C[C@H](C)C/C=C/[C@@H](C)[C@@H](O)[C@@H](C)[C@@H](O)C[C@@H]1CC[C@@](C)([C@H]2CC[C@@](C)([C@@H](C)O)O2)O1 [Ionomycin]
scaled lipid accumulation score (library stock concentration: 7.1 mM): 0.48

O=C1CN=C(c2ccccc2)c2cc([N+](=O)[O-])ccc2N1 [Nitrazepam]
scaled lipid accumulation score [1]: ≤ 0

COc1ccc2[nH]cc(CCN)c2c1 [O-Methylserotonin hydrochloride]
scaled lipid accumulation score [1]: ≤ -0.055

COc1ccc(CNC(=O)/C=C/c2ccc3[nH]cc(CCN(C)C)c3c2)cc1 [listing 1 of 2 here]
scaled lipid accumulation score [1]: 0.736

COc1ccc2[nH]cc(CCN)c2c1 [5-Methoxytryptamine]
scaled lipid accumulation score [1]: ≤ 0

COc1ccc(CNC(=O)/C=C/c2ccc3[nH]cc(CCN(C)C)c3c2)cc1 [listing 2 of 2 here]
scaled lipid accumulation score [1]: 1.03 (active)

O[C@H]1[C@H](O)[C@@H](O)CN2CC[C@H](O)[C@H]12 [Castanospermine]
scaled lipid accumulation score [1]: ≤ 0
scaled lipid accumulation score (library stock concentration: 26.4 mM): 0.125

CCCCCC=CCC=CCC=CCC=CCCCC(=O)NCC(O)CC(=O)O (stereo not given) [N-Arachidonoyl-3-hydroxy-.gamma.-Aminobutyric Acid]
scaled lipid accumulation score [2]: ≤ 0

CC[C@H]1CN2CC[C@H]1C[C@H]2[C@H](O)c1ccnc2ccc(OC)cc12 [Hydroquinine hydrobromide hydrate]
scaled lipid accumulation score: ≤ 0

CCCC[C@H]1C(=O)O[C@H](C)[C@H](NC(=O)c2cccc(NC=O)c2OC)C(=O)O[C@@H](C)[C@@H]1OC(=O)CC(C)C [2-methoxyantimycin A3]
scaled lipid accumulation score (library stock concentration: 9.4 mM): 0.292

CC(C)(C)c1cc(C=C(C#N)C#N)cc(C(C)(C)C)c1O [Tyrphostin 9] [listing 1 of 2 here]
scaled lipid accumulation score [4]: 0.175
scaled lipid accumulation score (library stock concentration: 17.7 mM): 0.752

CC(C)(C)c1cc(C=C(C#N)C#N)cc(Br)c1O
scaled lipid accumulation score [4]: ≤ 0
scaled lipid accumulation score [1]: ≤ 0

CC(C)(C)c1cc(C=C(C#N)C#N)cc(C(C)(C)C)c1O [Tyrphostin A9]
scaled lipid accumulation score [1]: 0.728

CC(C)(C)c1cc(C=C(C#N)C#N)cc(C(C)(C)C)c1O [Tyrphostin 9] [listing 2 of 2 here]
scaled lipid accumulation score [1]: 1.27 (active)

C[C@]12CC[C@H]3[C@@H](CCC4=CC(=O)CC[C@@]43C)[C@@H]1CC[C@@H]2O [Testosterone]
scaled lipid accumulation score [3]: 0.032
scaled lipid accumulation score [1]: 0.108 and 0.479

Oc1cc2c(cc1O)[C@H]1c3ccccc3CN[C@@H]1CC2 (racemic) [Dihydrexidine hydrochloride]
scaled lipid accumulation score [1]: 0.823

CCCC[N+]1(C)[C@@H]2C[C@@H](OC(=O)[C@H](CO)c3ccccc3)C[C@H]1[C@@H]1O[C@@H]12 (single isomer, unassigned; (-)) [(-)-Scopolamine,n-Butyl-, bromide]
scaled lipid accumulation score [1]: ≤ 0

CC(N)Cc1c[nH]c2ccc(O)cc12 (stereo not given)
scaled lipid accumulation score [1]: ≤ 0

CNCCc1c[nH]c2ccc(O)cc12 [N-omega-Methyl-5-hydroxytryptamine oxalate salt]
scaled lipid accumulation score [1]: ≤ -0.055

CC(N)Cc1c[nH]c2ccc(O)cc12 (stereo not drawn) [alpha-Methyl-5-hydroxytryptamine maleate]
scaled lipid accumulation score [1]: ≤ -0.055

CCCCCCCCCOc1ccc2[nH]cc(CCN)c2c1 [5-Nonyloxytryptamine]
scaled lipid accumulation score (library stock concentration: 9.9 mM): 0.5

CC(N)Cc1c[nH]c2ccc(OCc3cccs3)cc12.Cl (stereo not given) [BW 723C86 hydrochloride]
scaled lipid accumulation score [1]: 1.3 (active)

CC(N)Cc1c[nH]c2ccc(OCc3cccs3)cc12.Cl (stereo not given)
scaled lipid accumulation score [1]: 1.18 (active)

CC(N)Cc1c[nH]c2ccc(OCc3cccs3)cc12 (stereo not given)
scaled lipid accumulation score [2]: 0.315

CN1CCC2=C[C@H](O)[C@H]3OC(=O)c4cc5c(cc4[C@H]3[C@@H]21)OCO5 [Hippeastrine hydrobromide]
scaled lipid accumulation score: ≤ 0

O=S(=O)(c1c(O)c(Cl)cc(Cl)c1Cl)c1c(O)c(Cl)cc(Cl)c1Cl [p38 MAP Kinase Inhibitor IV]
scaled lipid accumulation score [4]: ≤ 0
